Results reported in PubChem BioAssay.
A number with no mark means an inactive call. How the calls were made is not given here. Where a SMILES comes first, the peptide text is derived from it. [ ]: non-standard residue; d: D form. The star is where a group is joined. ξ: configuration not given here. Cbz = O=C(OCc1ccccc1)*; ξK = NCCCCC(N)C(=O)O

Biological target: Pantothenate synthetase (Mycobacterium tuberculosis (strain ATCC 25618 / H37Rv)) (UniProt P9WIL5)
Test: Recombinant Mtb pantothenate synthetase (PanC) inhibitors, coupled enzyme, confirmatory (AID 375);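 further: 0% = full reaction with vehicle and 100% = no enzyme background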
Details: coupled enzyme assay; at 10 µM, stronger effect = higher value

Pantothenate synthetase (Mycobacterium tuberculosis (strain ATCC 25618 / H37Rv)), sequence (P9WIL5 whole entry, looked up): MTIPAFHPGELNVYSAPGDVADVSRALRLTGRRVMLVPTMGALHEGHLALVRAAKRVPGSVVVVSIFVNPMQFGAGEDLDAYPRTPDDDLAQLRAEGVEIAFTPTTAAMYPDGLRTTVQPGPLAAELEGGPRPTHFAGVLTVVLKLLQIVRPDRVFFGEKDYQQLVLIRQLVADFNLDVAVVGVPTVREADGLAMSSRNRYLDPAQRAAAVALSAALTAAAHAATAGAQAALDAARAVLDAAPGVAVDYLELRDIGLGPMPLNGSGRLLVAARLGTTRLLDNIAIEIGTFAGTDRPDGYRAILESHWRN

SMILES | inhibition
Cn1c(=O)c(C(=S)NC(=O)C2CC2)c(N)n(Cc2ccccc2)c1=O | 3%
Cc1ccc2c(C(=O)CN3CCSCC3)c(C)[nH]c2c1 | 0%
COC(=O)C(CCCCNC(=O)OCc1ccccc1)NC(=O)CN (configuration not stated) (H-Gly-[ξK](Cbz)-OMe) | 0%
COc1ccc(Cl)c(N2CCN(CCCNC(=O)Nc3ccc(C)cc3)CC2)c1 | 0%
Nc1nc2n(n1)C(c1c(F)cccc1Cl)CC(c1ccc(F)cc1)N2 (configuration not stated) | 1%
CN(C)CCCN1C(=O)c2oc3ccc(Cl)cc3c(=O)c2C1c1cccnc1 (configuration not stated) | 0%
O=S(=O)(c1ccc2ccccc2c1)N1CCCCC1 | 0%
O=C(Nc1ccc2nn(-c3ccccc3)nc2c1)c1ccc(Br)o1 | 0%
Nc1ncnc(Nc2ccccc2C(F)(F)F)n1 | 0%
CC1(C)CC(=O)C=C(Nc2ccc(OCC(F)(F)C(F)F)cc2)C1 | 5%
Cc1ccc(-c2nc(-c3cccnc3)no2)c(C)c1 | 5%
COc1cc2nc(N3CCN(C(=O)c4ccco4)CC3)nc(N)c2cc1OC | 2%
CCCC(C)C(=O)Nc1ccc(C(N)=O)cc1 (configuration not stated) | 3%
COc1ccc(CCNc2oc(Cc3cccc4ccccc34)nc2C#N)cc1OC | 5%
CN(C1CCS(=O)(=O)C1)S(=O)C12CC3CC(CC(C3)C1)C2 (configuration not stated) | 3%
CC(C)(C)n1ncc2c(=O)n(CC(=O)NCc3ccc(F)cc3)cnc21 | 4%
Cc1c(NC(=O)c2ccc(CN3CCc4ccccc4C3)cc2)c(=O)n(-c2ccccc2)n1C | 0%
